From PubChem BioAssay (EPA / NIEHS) come the findings set out here.

Inconclusive results are not listed. Active and inactive are the calls of the source. Rule for the calls: active = hit-call score of the fitted dose curve at least 0.9, where 1 is the maximum; inconclusive = response in the unintended direction; inactive = score below 0.9.

human Peroxisome Proliferator-activated Receptor delta (PPARd), PPARD (gene 5467), sequence (Q03181 whole entry, looked up): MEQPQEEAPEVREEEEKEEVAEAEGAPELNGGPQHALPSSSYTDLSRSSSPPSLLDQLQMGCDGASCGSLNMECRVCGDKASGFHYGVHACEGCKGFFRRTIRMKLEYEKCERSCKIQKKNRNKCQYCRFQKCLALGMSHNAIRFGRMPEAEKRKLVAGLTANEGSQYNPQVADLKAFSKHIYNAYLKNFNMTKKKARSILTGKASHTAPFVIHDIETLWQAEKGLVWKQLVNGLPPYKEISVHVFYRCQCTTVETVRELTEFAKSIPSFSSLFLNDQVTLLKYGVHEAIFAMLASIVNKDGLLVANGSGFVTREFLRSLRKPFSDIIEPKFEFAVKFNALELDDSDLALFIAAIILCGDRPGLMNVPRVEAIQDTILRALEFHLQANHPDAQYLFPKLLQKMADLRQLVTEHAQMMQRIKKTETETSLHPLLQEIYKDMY

This test has as its target human Peroxisome Proliferator-activated Receptor delta (PPARd), PPARD (gene 5467) (UniProt Q03181). Nature of the test: ATG_PPARd_TRANS: Attagene TRANS-FACTORIAL HepG2 Assay for human Peroxisome Proliferator-activated Receptor delta (PPARd) (AID 2283002). As to the method:
ATG_TRANS is a cell-based, multiplexed-readout assay that uses HepG2, a human liver cell line, with measurements taken at 24 hours after chemical dosing in a 24-well plate.ATG_PPARd_TRANS is one of 30 assay component(s) measured or calculated from the ATG_TRANS assay. It is designed to make measurements of mRNA induction, a form of inducible reporter, as detected with fluorescence intensity signals by Reverse transcription polymerase chain reaction (RT-PCR) and Capillary electrophoresis technology.Data from the assay component ATG_PPARd_TRANS was analyzed into 1 assay endpoint. This assay endpoint, ATG_PPARd_TRANS, was analyzed in the positive analysis fitting direction relative to DMSO as the negative control and baseline of activity. Using a type of inducible reporter, measures of mRNA for gain-of-signal activity can be used to understand the reporter gene at the transcription factor-level as they relate to the gene PPARD. Furthermore, this assay endpoint can be referred to as a primary readout, because this assay has produced multiple assay endpoints where this one serves a reporter gene function. To generalize the intended target to other relatable targets, this assay endpoint is annotated to the nuclear receptor intended target family, where the subfamily is non-steroidal.
Human liver HepG2 cells are transiently transfected with multiple reporter transcription units (MRTUs) in 6-well plates using FuGene 6 reagent (Roche; 3 ml FuGene/1 mg DNA). The MRTU constructs are regulated by a cis-regulating element (promoter). […] A major difference between the CIS and TRANS system is that in CIS activities of endogenous TFs are measured, whereas the TRANS assay evaluates changes in activities of exogenous, chimeric NR-Gal4 proteins. […] At the end of 24 hour incubation, total RNA was isolated using TriZol reagent (Invitrogen). The isolated RNA is then reverse-transcribed using oligo(dT) primer and Mo-MLV reverse transcriptase (Invitrogen) with DNAse I (Ambion) treatment for 30 min. The one-tenth of the produced cDNA was amplified by PCR using Taq DNA polymerase (Invitrogen) and two reporter sequence-specific primers. The PCR products were fluorescently labeled by primer extension with 6-arboxyfluorescein (6-FAM) 5'-labeled reporter sequence-specific primer (2 min at 95 C, 20 s at 68 C and 10 min at 72 C) and these products were digested with 5U of HpaI (New England Biolabs) for 2h at 37 C. The fragments were purified using Qiaquick PCR columns (Qiagen), analyzed on an ABI 3130xL genetic analyzer (Applied Biosystems) with peak positions identified by using a set of X-rhodamine (ROX)-labeled MapMarker1000 molecular weight standards (BioVentures). The raw capillary electrophoresis data was processed using Attagraph software (Attagene).
Consider `O=C1c2ccccc2C(=O)c2c(Cl)cccc21`, for which the outcome was inactive. The same measure for `CCCCCCCC/C=C\CCCCCCCC(=O)N(C)CC(=O)O`: “inactive”; for `C=C(C)CCCC`: “inactive”.

Regarding `CSc1ccc(O)cc1C`, the compound was classed as inactive. On to `CNS(=O)(=O)C(F)(F)C(F)(F)C(F)(F)C(F)(F)C(F)(F)C(F)(F)C(F)(F)C(F)(F)F`, for which the compound was classed as inactive. As to `O=S(=O)(Cl)C(F)(F)C(F)(F)C(F)(F)C(F)(F)C(F)(F)C(F)(F)C(F)(F)C(F)(F)F`, the call was inactive. The entry for `O=C1c2c(O)ccc(Nc3ccc(CCO)cc3)c2C(=O)c2c([N+](=O)[O-])ccc(O)c21` is “inactive”; for `O=C(Cl)c1ccc(Cl)cc1Cl` it is “inactive”; for `CN(C)C(C)(C)CO` it is “inactive”. On to `OCC1CCCO1` (stereo not given), for which the result was inactive.

With `CO[Si](CCCOCC1CO1)(OC)OC` (stereo not given), the result was inactive.

In the case of `N#Cc1ccccc1O`, the compound was called inactive. Consider `OCC(F)(F)C(F)(F)C(F)(F)C(F)(F)C(F)(F)C(F)(F)C(F)(F)C(F)(F)CO`, for which the result was inactive. The entry for `COCCC(=O)OC` is “inactive”. The same measure for `CCCCCCCCCCCCCCCCC`: “inactive”; for `CC(C)Nc1ccc(NC(C)C)c2c1C(=O)c1ccccc1C2=O`: “inactive”. Turning to `CCn1c2ccccc2c2ccccc21`, the result was inactive. As to `CCN=c1cc2oc3cc(NCC)c(C)cc3c(-c3ccccc3C(=O)OCC)c-2cc1C`, the call was inactive. The entry for `CCOC(=O)CCC(C)=O` is “inactive”. Consider `CCCCCCCC/C=C\CCCCCCCC(=O)OCC(O)CO` (stereo not given), for which the compound was classed as inactive. For the compound `O=C=NCc1cccc(CN=C=O)c1`, the result was inactive. The same measure for `CCc1cccc(C)c1N(C(=O)C(=O)O)C(C)COC` (stereo not given): “inactive”. The entry for `O=C(O)C(F)(F)OC(F)(F)C(F)(F)OC(F)(F)C(F)(F)OC(F)(F)F` is “inactive”; for `Nc1c(Br)cc([N+](=O)[O-])cc1Br` it is “inactive”; for `O=C1OC(=O)c2ccc3c4c(ccc1c24)C(=O)OC3=O` it is “inactive”. On to `Nc1cccnc1N`, for which the outcome was inactive. Take `C=CC(=O)OCC(F)(F)C(F)(F)C(F)(F)C(F)(F)C(F)(F)C(F)(F)C(F)(F)C(F)F`: the result was inactive. The same measure for `Cc1ccc(O)c(-n2nc3ccccc3n2)c1`: “inactive”.

For `CCC/C=C/CO`, the result was inactive. As to `FC(F)(F)C(F)(F)C(F)(F)C(F)(F)C(F)(F)C(F)(F)C(F)(F)CCI`, the compound was called inactive.

Consider `O=C(F)C1(F)C(F)(F)C(F)(F)C(F)(F)C(F)(F)C1(F)F`, for which the call was inactive. The entry for `NC(O)(C(F)(F)F)C(F)(F)F` is “inactive”; for `Brc1nc2ccccc2s1` it is “inactive”; for `CC(C)CCCC(C)CCO` (stereo not given) it is “inactive”. Consider `Cc1ccc(S(=O)(=O)C(I)I)cc1`, for which the outcome was inactive. The same measure for `O=C(O)C(F)(F)C(F)(F)C(F)(F)OC(F)(C(F)(F)F)C(F)(F)F`: “inactive”. In the case of `OCCCCl`, the call was inactive. In the case of `CCOC(=O)C1CC(=O)C(=C(O)C2CC2)C(=O)C1` (stereo not given), the result was inactive. The entry for `CCCCCCCCCCCCCC[P+](CCCC)(CCCC)CCCC` is “inactive”; for `NC(=O)C(F)(F)C(F)(F)C(F)(F)C(F)F` it is “inactive”.
